The target in assay [1] is T1, Ephrin type-B receptor 2 (Homo sapiens) (UniProt P29323).
T1 sequence (whole entry): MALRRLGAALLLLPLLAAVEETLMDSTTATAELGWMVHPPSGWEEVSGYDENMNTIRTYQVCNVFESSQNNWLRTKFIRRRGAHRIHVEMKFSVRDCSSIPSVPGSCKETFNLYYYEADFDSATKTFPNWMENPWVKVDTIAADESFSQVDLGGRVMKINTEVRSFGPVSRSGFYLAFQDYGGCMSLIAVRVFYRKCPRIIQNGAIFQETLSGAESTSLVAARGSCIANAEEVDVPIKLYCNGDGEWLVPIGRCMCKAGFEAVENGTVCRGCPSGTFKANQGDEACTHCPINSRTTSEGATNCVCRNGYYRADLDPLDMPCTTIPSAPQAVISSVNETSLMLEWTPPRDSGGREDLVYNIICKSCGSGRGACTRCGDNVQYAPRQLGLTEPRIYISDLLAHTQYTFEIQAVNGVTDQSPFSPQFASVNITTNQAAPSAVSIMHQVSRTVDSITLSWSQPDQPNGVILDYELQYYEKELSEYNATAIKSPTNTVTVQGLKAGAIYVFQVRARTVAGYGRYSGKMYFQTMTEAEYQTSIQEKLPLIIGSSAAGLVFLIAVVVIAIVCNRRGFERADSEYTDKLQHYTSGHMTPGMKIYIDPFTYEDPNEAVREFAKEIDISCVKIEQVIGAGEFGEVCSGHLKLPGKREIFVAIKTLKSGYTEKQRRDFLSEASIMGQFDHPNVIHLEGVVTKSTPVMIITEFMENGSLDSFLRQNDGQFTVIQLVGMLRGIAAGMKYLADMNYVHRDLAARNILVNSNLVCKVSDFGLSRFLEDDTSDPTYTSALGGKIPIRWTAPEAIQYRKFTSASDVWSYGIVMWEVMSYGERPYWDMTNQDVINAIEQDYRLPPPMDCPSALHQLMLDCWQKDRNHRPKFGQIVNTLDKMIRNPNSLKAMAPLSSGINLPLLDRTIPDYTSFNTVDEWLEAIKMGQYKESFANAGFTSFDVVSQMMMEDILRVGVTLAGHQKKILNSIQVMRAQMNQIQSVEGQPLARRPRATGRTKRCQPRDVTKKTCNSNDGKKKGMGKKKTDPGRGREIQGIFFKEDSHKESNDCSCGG
The conditions noted are these: at 1 µM.

Assay [2] addresses T2, Ephrin type-B receptor 3 (Homo sapiens) (UniProt P54753).
T2 sequence (whole entry): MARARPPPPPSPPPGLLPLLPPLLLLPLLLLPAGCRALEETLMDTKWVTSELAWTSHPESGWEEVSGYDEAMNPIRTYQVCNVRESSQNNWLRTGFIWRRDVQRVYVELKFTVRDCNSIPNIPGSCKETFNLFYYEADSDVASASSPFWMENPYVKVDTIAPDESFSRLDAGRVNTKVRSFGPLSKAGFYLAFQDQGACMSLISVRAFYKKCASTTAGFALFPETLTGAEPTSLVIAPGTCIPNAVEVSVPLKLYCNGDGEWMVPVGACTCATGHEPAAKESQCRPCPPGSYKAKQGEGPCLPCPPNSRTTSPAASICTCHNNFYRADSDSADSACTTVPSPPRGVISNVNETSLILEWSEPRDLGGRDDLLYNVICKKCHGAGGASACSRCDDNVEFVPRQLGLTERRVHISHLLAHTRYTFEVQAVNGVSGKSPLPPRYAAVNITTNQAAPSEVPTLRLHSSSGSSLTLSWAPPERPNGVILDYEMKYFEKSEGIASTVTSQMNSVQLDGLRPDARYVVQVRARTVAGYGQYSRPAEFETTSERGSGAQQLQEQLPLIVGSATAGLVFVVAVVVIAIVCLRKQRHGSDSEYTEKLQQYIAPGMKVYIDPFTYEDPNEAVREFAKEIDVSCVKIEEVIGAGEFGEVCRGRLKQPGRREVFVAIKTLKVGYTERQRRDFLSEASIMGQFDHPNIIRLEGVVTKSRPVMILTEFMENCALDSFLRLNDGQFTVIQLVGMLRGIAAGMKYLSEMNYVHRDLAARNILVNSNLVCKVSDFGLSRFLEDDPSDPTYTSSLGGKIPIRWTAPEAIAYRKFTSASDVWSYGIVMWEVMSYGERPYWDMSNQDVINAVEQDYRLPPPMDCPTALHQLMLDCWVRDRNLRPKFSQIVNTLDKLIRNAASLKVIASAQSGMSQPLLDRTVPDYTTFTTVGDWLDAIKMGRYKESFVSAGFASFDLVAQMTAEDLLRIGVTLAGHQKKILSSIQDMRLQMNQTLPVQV
The conditions noted are these: at 0.1 µM.

Assay [3] deals with T2, Ephrin type-B receptor 3 (Homo sapiens). The conditions noted are these: at 1 µM.
Assay [4] concerns the target T3, Ephrin type-B receptor 4 (Homo sapiens) (UniProt P54760).
T3 sequence (whole entry): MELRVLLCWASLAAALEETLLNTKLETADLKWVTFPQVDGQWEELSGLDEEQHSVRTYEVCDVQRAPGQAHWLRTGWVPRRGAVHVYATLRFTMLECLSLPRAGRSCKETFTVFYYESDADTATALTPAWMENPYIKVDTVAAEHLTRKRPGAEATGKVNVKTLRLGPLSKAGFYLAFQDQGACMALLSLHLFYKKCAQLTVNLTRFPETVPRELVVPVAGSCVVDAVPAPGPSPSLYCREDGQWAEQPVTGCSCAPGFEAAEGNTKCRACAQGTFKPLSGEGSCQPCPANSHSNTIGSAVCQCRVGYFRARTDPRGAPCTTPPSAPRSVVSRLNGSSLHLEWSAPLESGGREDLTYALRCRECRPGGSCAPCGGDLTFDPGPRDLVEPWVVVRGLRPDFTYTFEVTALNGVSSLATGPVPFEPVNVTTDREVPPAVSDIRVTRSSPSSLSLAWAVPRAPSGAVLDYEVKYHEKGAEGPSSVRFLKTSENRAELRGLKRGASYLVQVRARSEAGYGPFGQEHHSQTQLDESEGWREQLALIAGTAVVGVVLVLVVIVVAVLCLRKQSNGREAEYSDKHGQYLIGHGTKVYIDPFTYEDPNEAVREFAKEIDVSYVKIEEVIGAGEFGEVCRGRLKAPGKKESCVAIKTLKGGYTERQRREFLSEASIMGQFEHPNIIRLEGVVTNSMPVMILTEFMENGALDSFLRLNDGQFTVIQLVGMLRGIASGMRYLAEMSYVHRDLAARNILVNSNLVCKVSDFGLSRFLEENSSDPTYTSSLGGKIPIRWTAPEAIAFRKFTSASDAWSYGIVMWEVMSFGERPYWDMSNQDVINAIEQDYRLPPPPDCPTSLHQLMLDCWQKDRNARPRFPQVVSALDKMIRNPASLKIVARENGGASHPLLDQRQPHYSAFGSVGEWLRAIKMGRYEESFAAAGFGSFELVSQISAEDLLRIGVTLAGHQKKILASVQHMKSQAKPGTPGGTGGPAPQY
The conditions noted are these: at 0.1 µM.

Assay [5] has as its target T3, Ephrin type-B receptor 4 (Homo sapiens). The conditions noted are these: at 1 µM.
Assay [6] deals with Receptor tyrosine-protein kinase erbB-2 (Homo sapiens) (UniProt P04626). The conditions noted are these: at 0.1 µM.
Assay [7] has the same target. The conditions noted are these: at 1 µM.
Assay [8] concerns the target Receptor tyrosine-protein kinase erbB-4 (Homo sapiens) (UniProt Q15303). The conditions noted are these: at 0.1 µM.
The target is the same in assay [9]. The conditions noted are these: at 1 µM.
For assay [10], the target named is Tyrosine-protein kinase Fer (Homo sapiens) (UniProt P16591). The conditions noted are these: at 0.1 µM.
Assay [11] shares this target. The conditions noted are these: at 1 µM.
Assay [12] deals with Tyrosine-protein kinase Fes/Fps (Homo sapiens) (UniProt P07332). The conditions noted are these: at 0.1 µM.
Assay [13] shares this target. The conditions noted are these: at 1 µM.
Assay [14] addresses Fibroblast growth factor receptor 1 (Homo sapiens) (UniProt P11362). The conditions noted are these: at 0.1 µM.
For assay [15] the target is unchanged. The conditions noted are these: at 1 µM.
Assay [16] concerns the target Fibroblast growth factor receptor 2 (Homo sapiens) (UniProt P21802). The conditions noted are these: at 0.1 µM.
For assay [17] the target is unchanged. The conditions noted are these: at 1 µM.
Assay [18] has as its target Fibroblast growth factor receptor 3 (Homo sapiens) (UniProt P22607). The conditions noted are these: at 0.1 µM.
Assay [19] has the same target. The conditions noted are these: at 1 µM.
Assay [20] has as its target Fibroblast growth factor receptor 4 (Homo sapiens) (UniProt P22455). The conditions noted are these: at 0.1 µM.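 Also: values are mean percent inhibition of FGFR4.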

As usually defined, the inhibition is the change of the read-out against control, counted positive when it falls.

Chain of Fibroblast growth factor receptor 2 (Homo sapiens) (P21802 22-821 limits assumed): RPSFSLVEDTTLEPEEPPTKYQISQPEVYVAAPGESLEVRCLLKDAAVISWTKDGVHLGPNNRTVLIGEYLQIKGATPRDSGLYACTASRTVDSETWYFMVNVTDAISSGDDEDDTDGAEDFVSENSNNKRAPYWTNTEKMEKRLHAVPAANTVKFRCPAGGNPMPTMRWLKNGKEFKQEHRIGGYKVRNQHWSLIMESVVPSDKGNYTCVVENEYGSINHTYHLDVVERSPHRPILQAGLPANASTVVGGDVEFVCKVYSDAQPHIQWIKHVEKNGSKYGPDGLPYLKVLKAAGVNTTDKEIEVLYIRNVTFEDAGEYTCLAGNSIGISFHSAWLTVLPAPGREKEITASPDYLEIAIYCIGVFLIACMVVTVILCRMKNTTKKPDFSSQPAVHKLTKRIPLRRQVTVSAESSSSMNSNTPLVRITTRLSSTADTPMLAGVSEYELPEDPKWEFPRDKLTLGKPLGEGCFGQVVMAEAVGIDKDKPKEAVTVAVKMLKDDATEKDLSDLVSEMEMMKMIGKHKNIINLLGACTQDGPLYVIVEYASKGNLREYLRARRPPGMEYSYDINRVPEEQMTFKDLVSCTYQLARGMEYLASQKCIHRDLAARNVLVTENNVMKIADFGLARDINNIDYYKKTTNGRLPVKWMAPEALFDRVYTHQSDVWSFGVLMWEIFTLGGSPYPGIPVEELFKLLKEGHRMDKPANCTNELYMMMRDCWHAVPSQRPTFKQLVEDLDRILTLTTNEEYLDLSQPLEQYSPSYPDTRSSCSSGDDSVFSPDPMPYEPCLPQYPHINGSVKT
Chain of Fibroblast growth factor receptor 3 (Homo sapiens) (P22607 23-806 limits assumed): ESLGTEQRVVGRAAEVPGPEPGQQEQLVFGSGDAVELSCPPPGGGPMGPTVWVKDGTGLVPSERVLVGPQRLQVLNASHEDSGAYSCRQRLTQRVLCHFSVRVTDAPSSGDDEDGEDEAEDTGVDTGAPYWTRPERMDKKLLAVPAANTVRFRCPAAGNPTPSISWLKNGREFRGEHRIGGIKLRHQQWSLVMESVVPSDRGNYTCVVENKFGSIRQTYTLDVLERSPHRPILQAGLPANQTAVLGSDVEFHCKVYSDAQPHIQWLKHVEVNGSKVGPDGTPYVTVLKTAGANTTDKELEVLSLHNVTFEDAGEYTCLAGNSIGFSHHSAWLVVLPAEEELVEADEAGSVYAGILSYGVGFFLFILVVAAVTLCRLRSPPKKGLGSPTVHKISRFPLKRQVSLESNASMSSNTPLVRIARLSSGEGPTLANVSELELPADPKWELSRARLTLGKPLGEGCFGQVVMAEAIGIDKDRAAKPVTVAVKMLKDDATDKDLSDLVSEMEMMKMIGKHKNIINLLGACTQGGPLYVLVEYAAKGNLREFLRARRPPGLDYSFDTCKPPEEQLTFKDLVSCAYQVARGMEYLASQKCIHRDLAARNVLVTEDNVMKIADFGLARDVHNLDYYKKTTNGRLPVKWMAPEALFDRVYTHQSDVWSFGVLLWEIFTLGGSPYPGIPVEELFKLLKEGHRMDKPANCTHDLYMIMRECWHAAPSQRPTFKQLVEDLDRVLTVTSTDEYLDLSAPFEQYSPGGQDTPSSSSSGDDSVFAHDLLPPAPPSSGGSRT
Chain of Fibroblast growth factor receptor 4 (Homo sapiens) (P22455 22-802 limits assumed): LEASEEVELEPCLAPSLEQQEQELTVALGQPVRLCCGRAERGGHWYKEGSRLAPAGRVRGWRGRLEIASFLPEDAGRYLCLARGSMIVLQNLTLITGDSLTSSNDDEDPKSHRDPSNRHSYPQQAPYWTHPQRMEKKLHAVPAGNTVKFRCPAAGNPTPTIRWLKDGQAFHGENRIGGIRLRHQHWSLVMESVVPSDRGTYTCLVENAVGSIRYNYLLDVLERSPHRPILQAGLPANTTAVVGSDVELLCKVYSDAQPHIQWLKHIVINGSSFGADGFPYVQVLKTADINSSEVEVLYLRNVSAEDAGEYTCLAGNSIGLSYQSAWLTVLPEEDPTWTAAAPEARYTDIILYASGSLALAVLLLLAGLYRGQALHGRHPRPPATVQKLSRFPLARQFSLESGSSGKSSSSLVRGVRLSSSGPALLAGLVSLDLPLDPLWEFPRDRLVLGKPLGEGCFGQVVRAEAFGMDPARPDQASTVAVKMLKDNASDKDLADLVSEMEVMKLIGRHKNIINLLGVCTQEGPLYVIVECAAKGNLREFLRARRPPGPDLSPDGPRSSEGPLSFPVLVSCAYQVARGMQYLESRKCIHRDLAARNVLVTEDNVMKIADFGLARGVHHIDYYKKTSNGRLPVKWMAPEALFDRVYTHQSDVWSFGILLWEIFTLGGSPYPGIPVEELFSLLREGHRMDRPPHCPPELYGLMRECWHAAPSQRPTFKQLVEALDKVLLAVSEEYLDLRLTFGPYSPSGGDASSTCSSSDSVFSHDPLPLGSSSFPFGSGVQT
Chain of Receptor tyrosine-protein kinase erbB-4 (Homo sapiens) (Q15303 whole entry): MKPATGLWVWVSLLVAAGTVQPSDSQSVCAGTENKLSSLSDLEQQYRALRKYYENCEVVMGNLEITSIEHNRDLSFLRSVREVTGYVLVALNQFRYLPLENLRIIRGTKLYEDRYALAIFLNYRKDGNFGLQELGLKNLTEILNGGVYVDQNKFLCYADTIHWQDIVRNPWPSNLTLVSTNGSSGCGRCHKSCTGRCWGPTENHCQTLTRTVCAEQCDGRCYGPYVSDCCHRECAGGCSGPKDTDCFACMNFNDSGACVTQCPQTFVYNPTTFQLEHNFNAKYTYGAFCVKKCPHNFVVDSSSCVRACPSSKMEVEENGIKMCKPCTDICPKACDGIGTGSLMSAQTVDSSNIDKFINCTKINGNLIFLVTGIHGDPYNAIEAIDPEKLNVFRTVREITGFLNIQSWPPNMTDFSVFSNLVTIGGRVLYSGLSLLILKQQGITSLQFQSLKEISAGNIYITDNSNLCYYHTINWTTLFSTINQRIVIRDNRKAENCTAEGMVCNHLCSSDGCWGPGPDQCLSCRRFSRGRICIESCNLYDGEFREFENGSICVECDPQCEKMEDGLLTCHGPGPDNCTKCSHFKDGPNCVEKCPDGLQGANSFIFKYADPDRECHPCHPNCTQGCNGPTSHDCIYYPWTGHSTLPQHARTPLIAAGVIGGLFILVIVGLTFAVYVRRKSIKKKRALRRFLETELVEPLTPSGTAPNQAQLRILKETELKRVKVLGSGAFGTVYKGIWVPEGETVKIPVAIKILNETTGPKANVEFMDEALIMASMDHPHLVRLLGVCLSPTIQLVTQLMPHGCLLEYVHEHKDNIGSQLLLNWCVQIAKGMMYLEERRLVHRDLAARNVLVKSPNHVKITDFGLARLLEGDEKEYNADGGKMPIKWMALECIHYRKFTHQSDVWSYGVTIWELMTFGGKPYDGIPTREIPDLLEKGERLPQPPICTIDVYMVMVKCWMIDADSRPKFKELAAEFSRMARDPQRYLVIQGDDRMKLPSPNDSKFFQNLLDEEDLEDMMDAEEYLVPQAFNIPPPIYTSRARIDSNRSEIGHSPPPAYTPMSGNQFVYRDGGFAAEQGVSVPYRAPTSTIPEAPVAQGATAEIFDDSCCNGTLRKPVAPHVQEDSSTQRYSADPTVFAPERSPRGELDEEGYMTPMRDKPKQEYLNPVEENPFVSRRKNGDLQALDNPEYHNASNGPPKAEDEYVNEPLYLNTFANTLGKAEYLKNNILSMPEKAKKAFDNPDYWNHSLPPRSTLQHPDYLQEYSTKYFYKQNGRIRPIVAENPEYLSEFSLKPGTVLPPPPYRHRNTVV
Chain of Receptor tyrosine-protein kinase erbB-2 (Homo sapiens) (P04626 whole entry): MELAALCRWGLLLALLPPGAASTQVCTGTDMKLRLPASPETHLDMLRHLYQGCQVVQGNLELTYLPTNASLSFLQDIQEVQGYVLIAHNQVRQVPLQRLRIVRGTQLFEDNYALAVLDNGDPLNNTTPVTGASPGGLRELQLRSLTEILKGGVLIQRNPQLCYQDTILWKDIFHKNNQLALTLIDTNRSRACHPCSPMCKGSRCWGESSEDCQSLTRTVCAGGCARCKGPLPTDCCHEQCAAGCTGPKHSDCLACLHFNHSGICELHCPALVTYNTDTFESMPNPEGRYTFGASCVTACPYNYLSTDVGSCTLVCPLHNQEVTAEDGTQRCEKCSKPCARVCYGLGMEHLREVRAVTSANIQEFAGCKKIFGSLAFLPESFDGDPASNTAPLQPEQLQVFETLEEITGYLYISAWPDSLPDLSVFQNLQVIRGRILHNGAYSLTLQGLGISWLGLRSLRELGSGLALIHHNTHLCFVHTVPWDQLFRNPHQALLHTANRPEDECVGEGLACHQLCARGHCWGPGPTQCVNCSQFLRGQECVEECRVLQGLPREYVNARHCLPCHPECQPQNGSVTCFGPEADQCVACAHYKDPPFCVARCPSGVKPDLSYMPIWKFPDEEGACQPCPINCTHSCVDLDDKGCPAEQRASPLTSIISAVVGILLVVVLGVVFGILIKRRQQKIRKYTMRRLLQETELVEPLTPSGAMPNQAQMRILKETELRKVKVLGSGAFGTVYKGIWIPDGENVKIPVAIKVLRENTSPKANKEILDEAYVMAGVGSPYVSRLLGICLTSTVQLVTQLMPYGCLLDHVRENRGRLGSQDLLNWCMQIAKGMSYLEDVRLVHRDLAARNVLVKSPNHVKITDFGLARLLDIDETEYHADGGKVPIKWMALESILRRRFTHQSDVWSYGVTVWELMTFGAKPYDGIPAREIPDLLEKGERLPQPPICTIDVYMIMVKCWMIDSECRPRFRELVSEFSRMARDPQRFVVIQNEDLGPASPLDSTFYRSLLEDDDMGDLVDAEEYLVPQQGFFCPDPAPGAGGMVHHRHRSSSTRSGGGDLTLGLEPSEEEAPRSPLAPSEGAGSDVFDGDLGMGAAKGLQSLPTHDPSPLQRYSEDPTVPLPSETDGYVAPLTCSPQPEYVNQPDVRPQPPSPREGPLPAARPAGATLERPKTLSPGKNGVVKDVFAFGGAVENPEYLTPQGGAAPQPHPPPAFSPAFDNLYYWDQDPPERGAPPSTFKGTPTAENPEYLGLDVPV

On to `COc1ccc(-c2ccncc2)cc1C(N)=O`, for which the inhibition came to 8.22% in assay [1]; 3.97% in assay [2]; 3.63% in assay [3]; 1% in assay [4]; 2.03% in assay [5]; 1.06% in [6]. Besides, the inhibition came to 2.95% in [7]; 6.21% in assay [8]; 12.3% in assay [9]; 4.03% in [10]; 3.22% in assay [11]; 2.97% in assay [12]. Besides, the inhibition in [13] was 3.83%; in assay [14] it was 4.37%; in [15] it was 8.58%; in assay [16], 7.42%; in assay [17], 8.69%; in assay [18] it was 7.66%. Besides, the inhibition worked out at 7.43% in [19] and 2.74% in [20].
Consider `Cc1nnc(-c2ccc(C)c(-c3ccc(C(=O)Nc4cccc(C#N)c4)cc3)c2)o1`, for which the inhibition in [1] worked out at 8.63%; in assay [2], 4.01%; in assay [3], 4.32%; in assay [4] it was 1.3%; in assay [5] it was 1.73%; in [6] it was 2.71%. For the same compound, the inhibition in [7] stood at 2.09%; in assay [8], 11%; in assay [9], 16.2%; in [10], 2%; in [11] it was 1.72%; in [12] it was 0.91%. Also, the inhibition in [13] was 2.11%; in assay [14], -1.37%; in assay [15], 1.5%; in [16] it was 1.7%; in assay [17], 4.97%; in [18], 2.6%. The inhibition came to 3.98% in assay [19] and 2.08% in assay [20].
For `COC(=O)Nc1nc2cc(Oc3ccc(NC(=O)Nc4cccc(C(=O)O)c4)cc3)ccc2[nH]1`, the inhibition in assay [1] was 3.77%; in assay [2] it was -0.56%; in assay [3], -3.97%; in assay [4], -2.57%; in assay [5], -4.05%; in assay [6], -0.03%. For the same compound, the inhibition is 3.5% in assay [7]; 2.52% in assay [8]; 0.22% in assay [9]; -1.22% in [10]; 2.49% in assay [11]; -0.49% in assay [12]. Further, the inhibition is 0.5% in assay [13]; -4.37% in assay [14]; -2.27% in [15]; -3.37% in [16]; 5.77% in assay [17]; -1.47% in [18]. For the same compound, the inhibition was 11.9% in assay [19] and -6.8% in [20].
For `COc1cc2ncn(-c3cc(OCc4ccccc4C(F)(F)F)c(C(N)=O)s3)c2cc1OC`, the inhibition in assay [1] is 17.3%; in [2] it was 1.32%; in assay [3] it was 0.77%; in assay [4], 0.05%; in assay [5], 1.61%; in [6], 3.56%. In addition, the inhibition turned out to be 4.42% in assay [7]; 3.59% in assay [8]; 11.8% in assay [9]; 3.4% in [10]; 10.5% in assay [11]; 2.56% in [12]. In addition, the inhibition in assay [13] is 1.4%; in assay [14], -0.93%; in assay [15], 13%; in assay [16], 2.62%; in assay [17] it was 20.9%; in assay [18] it was 6.21%. Also, the inhibition in assay [19] was 18.2%; in [20], -3.31%.
Consider `Nc1ncnc2occ(-c3ccc(NC(=O)Nc4cccc(C(F)(F)F)c4)cc3)c12`, for which the inhibition in assay [1] is 78.2%; in assay [2], 19.6%; in assay [3] it was 68.2%; in [4] it was 31.2%; in [5], 84.4%; in assay [6], -0.01%. In addition, the inhibition in assay [7] was determined as 3.75%; in [8] it was 8.79%; in assay [9], 15.2%; in [10], 2.94%; in assay [11] it was 33.6%; in assay [12], 3.8%. The inhibition worked out at 4.91% in [13]; 8.01% in assay [14]; 38.2% in [15]; 15.8% in [16]; 52.5% in assay [17]; 7.97% in [18]. Also, the inhibition is 34.4% in assay [19] and -1% in [20].
In the case of `CCn1c(-c2nonc2N)nc2c(N3CCCC3)nccc21`, the inhibition was -2.7% in assay [1]; -2.28% in assay [2]; -3.63% in assay [3]; -1.4% in assay [4]; -1.17% in [5]; -5.46% in [6]. For the same compound, the inhibition in [7] was -0.23%; in [8] it was -3.28%; in assay [9] it was -2.19%; in assay [10], 2.26%; in assay [11] it was 2.34%; in assay [12], -2.72%. Also, the inhibition is -3.78% in assay [13]; -3.71% in assay [14]; -1.9% in assay [15]; -4% in [16]; -1.03% in [17]; 0.34% in assay [18]. In addition, the inhibition in assay [19] is -0.31%; in assay [20], 3.05%.

The record behind these values is ChEMBL document CHEMBL1961873, “Compounds: GSK PKIS; Assays: Nanosyn kinase panel” (2012).
